Source: PubChem
SW480 rerep: DNA re-replication induction in SW480 cells; SW480 DNA re-replication, Hoechst DNA content imaging, 48 h; 340,000 tested, 1.8% active; Potency, µM (top dose mostly 46.1 µM), inactives show at the top dose re-replication activation, actives largely listed as activators; AID 624297; further: potency means the concentration at half of the fitted maximal effect; % of control where 0% means no effect; nearly all actives have a fitted effect of over 55% in size
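Cells (250 per well) received 23 nL compound or DMSO by pin tool and were kept 48 hr at 37 C, 5% CO2. Nuclei were then stained with Hoechst for 40 min and scanned for DNA content.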
KB-V1 cytotox: kills drug-selected multidrug resistant KB-V1 cells | KB-V1 MDR cells viability, CellTiter-Glo, 72 h | 400,000 tested, 3.4% active | AID 1347076 | Potency, µM (highest dose often 46.1 µM), usual class: cytotoxic; further: potency means the concentration at half of the fitted maximal effect; on the % scale 0 is the no-effect control and ±100 the full control effect; nearly all actives have a fitted effect of over 60% in size
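KB-V1 MDR subline cells in DMEM (phenol-red free, 10% FBS) exposed to compounds in qHTS concentration series for 72 h at 37 degrees C. Viability read by CellTiter-Glo luminescence; concentration-effect curves fitted after normalization and correction.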
MCF10A rereplic: inducers of DNA re-replication in MCF 10A breast cells | Potency, µM (titrated, usually from 46.1 µM), inactives show at the highest dose activity, positive = re-replication, most hits filed as activators | AID 624296 | 350,000 tested, 2.9% active | MCF 10A DNA re-replication, Hoechst nuclear intensity, 48 h; further: potency means the concentration at half of the fitted maximal effect; % of control where 0% means no effect; nearly all actives have a fitted effect of over 50% in size
IL1B secr inh: blocks inflammasome-driven IL-1 beta release; THP-1 LPS/ATP IL-1B secretion, AlphaLISA, 16 h; stronger effect = lower value; activity change, % at 57.5 µM; 360,000 tested, 4.7% active; in the data active means activity change below about -50%; inconclusive means mostly about -30% to -49%; further: on the % scale 0 is the no-effect control and ±100 the full control effect
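THP-1 cells pretreated 1 hr with compounds (up to 57.5 uM final), then stimulated with LPS (250 ng/mL final) plus ATP (1.25 mM final); secreted IL-1B measured by AlphaLISA after 16 hr, decreased signal indicating inhibition.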
KB-3-1 cytotox: KB-3-1 parental cell cytotoxicity; KB-3-1 viability, CellTiter-Glo ATP luminescence, 72 h; Potency, µM (titrated, usually from 46.1 µM), hits mostly cytotoxic; 400,000 tested, 1.4% active; AID 1347075; further: potency means the concentration at half of the fitted maximal effect; on the % scale 0 is the no-effect control and ±100 the full control effect; nearly all actives have a fitted effect of over 60% in size
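Parental KB-3-1 viability, qHTS format: 72 h compound exposure, 37 °C; CellTiter-Glo; media-only wells and DMSO plates as controls; concentration-effect fits on corrected data.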
Numbers without * were called inactive; i = inactive; ? = inconclusive; . = not tested or not shown; [ ] = dose if it differs, or a comment. Shown are actives, neighbours in structure and some others; about 9.9% of the full set was active somewhere. Unless noted, the call rests on the fitted dose curve; in most records, active means well fitted curve in the direction sought with a large enough effect; inconclusive means small, poorly fitted or top-dose-only effect, or another doubt; inactive means no such curve, though single readings can be large; an effect the other way counts as inactive or inconclusive.

SMILES | SW480 rerep | KB-V1 cytotox | MCF10A rereplic | IL1B secr inh | KB-3-1 cytotox
O=C1CN(S(=O)(=O)c2cccc(C(=O)O)c2)c2ccccc2N1 | -21.7% | i | -17.7% | -1.1 | i
O=C(/C=C\c1ccccc1OC(=O)c1ccccc1F)c1cc2ccccc2o1 | 4.8% | ? | ? | -104.0* | i
Cc1ccc(NC2=CC(=O)C(=O)c3ccccc32)c(C)c1 | 8.7% | ? | -4.9% | -8.3 | ?
COc1cc(CNCCCCO)ccc1OCc1ccccc1F | -6.4% | i | 4.5% | -14.4 | i
CCOC(=O)c1[nH]c(C)c(C(=O)NCc2ccc(Cl)cc2)c1C | 4.5% | 23.1µM* | ? | 35.2 | i
O=S(OCCN1CCOCC1)C(c1ccccc1)c1ccccc1 (stereo not drawn) | -2.3% | i | -9.3% | -11.4 | i
COc1cc(N)c2ncsc2c1 | 1.7% | i | -1.0% | -7.5 | i
COCCCNC(=O)Cn1c(=O)n(Cc2ccc(C(=O)NCc3ccc(C)cc3)cc2)c(=O)c2ccccc21 | . | i | . | . | i
CC(=O)Nc1ccc(C(=O)c2ccccc2)cc1 | -3.6% | i | 11.1% | 5.6 | i
Cc1ccc(Nc2nc(NCc3ccccc3)nc3ccsc23)c(C)c1 | . | i | . | ? | ?
O=C(Nc1ccccc1)c1nnsc1S(=O)c1ccc(Cl)cc1 (stereo not drawn) | 23.1µM* | i | ? | -107.3* | ?
COCc1c(C(=O)N/N=C\c2cccs2)nnn1-c1nonc1N | -3.7% | i | 2.8% | -67.8* | i
Cc1cc2c(Nc3cccc(O)c3)ncnc2s1 | 0.7% | i | 1.5% | 18.6 | i
O=C(c1cccc([N+](=O)[O-])c1)N1CCN(c2cccc(Cl)c2)CC1 | ? | 5.8µM* | 16.4µM* | -3.1 | 18.4µM*
CN1CCN(c2ccc(NC(=O)c3ccc(Oc4ccccc4)cc3)cc2)CC1 | 1.5% | i | ? | -77.9* | ?
CCN(CC)C(=O)C1=CC(c2ccc3c(c2)OCO3)=NS(=O)(=O)N1C | . | i | . | . | i
O=C(OCC(=O)N1CCCC1=O)C1COc2ccccc2O1 (stereo not drawn) | 2.4% | i | -2.9% | 5.6 | i
Cc1ccc(CNC(=O)c2ccc(OCC3CCCO3)cc2)cc1 (stereo not drawn) | 73.6% | i | -1.6% | 24.6 | i
CCS(=O)(=O)Nc1ccc(C(=O)c2ccccc2)cc1 | -0.3% | i | 2.5% | -52.0* | i
CCNS(=O)(=O)c1ccc(OC)c(C)c1 | 16.5% | i | -2.7% | 14.9 | i
CCOC(=O)c1ccccc1NC(=O)c1ccccc1N(C)S(C)(=O)=O | -4.1% | 18.4µM* | -10.5% | -1.4 | i
CC(C)C(=O)NC(c1ccco1)c1ccc2cccnc2c1O (stereo not drawn) | 3.66µM* | 4.61µM* | ? | 120.6 | 4.11µM*
Cc1ccc(-n2nnnc2-c2cccnc2)cc1 | -21.1% | i | -2.4% | 0.2 | i
CCOC(=O)c1c(-c2ccc(C)o2)csc1NC(=S)NC(=O)c1ccccc1Br | ? | 16.4µM* | ? | -0.5 | ?
O=C(c1cc2c(s1)-c1ccccc1OC2)N1CCN(c2ccc(F)cc2)CC1 | . | i | . | . | i
O=C(/C=C/c1ccco1)NC(=S)Nc1ccc(N2CCOCC2)c(Cl)c1 | 5.17µM* | ? | ? | 21.4 | 4.11µM*
O=C(NC(=S)N1CCN(c2nc(-c3ccccc3)cs2)CC1)c1cncc(Br)c1 | 16.4µM* | ? | 20.6µM* | 51.3 | ?
CCC(CC)C(=O)c1c[nH]c(C(=O)NCc2ccccn2)c1 | 5.4% | ? | -8.4% | -59.4* | i
CCC(CC)C(=O)c1c[nH]c(C(=O)NN)c1 | ? | i | 10.3µM* | 26.8 | i
CC(C)N1CCc2c(sc(NC(=O)CCc3ccccc3)c2C(N)=O)C1 | -93.3% | i | ? | ? | i
